The panel holds about 83,000 compounds, 20% with a hit somewhere; the sample as a whole holds those more often.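 Cell lines were cultured in 96-well plates, exposed to a single compound concentration, and assessed for percent growth 48 hours later.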 Values without a mark were called inactive. Activity calls are given as the source filed them. Rule for the calls: active = growth percent below 10; inactive = the rest.
Experiments:
Assay in all cases: NCI-60 one-dose screen, 48 h (100 = growth as untreated, 0 = no growth, -100 = all killed)
[1] = tested on: SK-MEL-2 melanoma; conditions: 10 µM unless noted
[2] = tested on: EKVX NSCLC; conditions: 10 µM unless noted
[3] = tested on: SN12C renal; conditions: 10 µM unless noted
[4] = tested on: UO-31 renal; conditions: 10 µM unless noted
[5] = tested on: TK-10 renal; conditions: 10 µM unless noted
[6] = tested on: ACHN renal; conditions: 10 µM unless noted
[7] = tested on: CAKI-1 renal; conditions: 10 µM unless noted
[8] = tested on: A498 renal; conditions: 10 µM unless noted
[9] = tested on: CCRF-CEM leukemia; conditions: 10 µM unless noted
[10] = tested on: SR leukemia; conditions: 10 µM unless noted
[11] = tested on: OVCAR-8 ovarian; conditions: 10 µM unless noted
[12] = tested on: OVCAR-5 ovarian; conditions: 10 µM unless noted
[13] = tested on: OVCAR-4 ovarian; conditions: 10 µM unless noted
[14] = tested on: IGROV1 ovarian; conditions: 10 µM unless noted
[15] = tested on: OVCAR-3 ovarian; conditions: 10 µM unless noted
[16] = tested on: HS 578T breast; conditions: 10 µM unless noted
[17] = tested on: NCI/ADR-RES ovarian; conditions: 10 µM unless noted
[18] = tested on: RPMI-8226 leukemia; conditions: 10 µM
[19] = tested on: SK-OV-3 ovarian; conditions: 10 µM
[20] = tested on: MOLT-4 leukemia; conditions: 10 µM unless noted

Structure (SMILES) | growth [1] | growth [2] | growth [3] | growth [4] | growth [5] | growth [6] | growth [7] | growth [8] | growth [9] | growth [10] | growth [11] [%] | growth [12] | growth [13] | growth [14] | growth [15] | growth [16] | growth [17] | growth [18] | growth [19] | growth [20]
Nc1cccc2c(=S)c3ccccc3[nH]c12 | 87.5% | 93.6% | 90.6% | 56.4% | 192% | 92.7% | 77.1% | 64.5% | 100% | 111% | 93.7 | 92.9% | 83% | 86.9% | 91% | 94.3% | 101% | – | – | –
O=[N+]([O-])c1ccc2nc(N/N=C/c3ccc(O)cc3)sc2c1 | -0.896% (active) | 85.5% | 54.7% | 27.5% | 54% | 47% | 23.2% | 91.5% | – | 18.2% | 59.9 | 113% | 56% | 46.6% | 51.3% | 83.5% | 81.7% | 28.3% | 82.4% | –
CCCCC1COc2cccc3c(SCC(=O)N(C)c4cccc5ccccc45)cc[n+]1c23 (stereo not drawn) | 102% | 109% | 98.7% | 94.1% | 96.2% | 104% | 98.7% | – | 99.8% | 96.1% | 102 | 112% | 99% | 111% | 107% | 108% | 104% | 89.5% | – | 102%
CCCCc1ccc(C(O)(CCN2CC3CCC(CC3)C2)c2ccccc2)cc1 (stereo not drawn) | 98% | 87.4% | 95.7% | 65.3% | 104% | 94.5% | 92.6% | 77% | – | 68% | 104 | 90.9% | 97% | 95.2% | 91.9% | – | 98.3% | 72.2% | 91.2% | 80.9%
CC(C)N1CCN(c2ccc(OC[C@H]3CO[C@](Cn4cncn4)(c4ccc(Cl)cc4Cl)O3)cc2)CC1 | 95% | 91.4% | 81.2% | 98.7% | 91.5% | 102% | 79.3% | 76.7% | 82.6% | 58.1% | 100 | 85.1% | 99.2% | 104% | 102% | 84% | 88.1% | 88.7% | 94% | –
Cn1c(=O)c2c(-c3ccccc3F)n(-c3ccc4c(c3)OCO4)cc2n(C)c1=O | 133% | 87.6% | 90.4% | 82.4% | 115% | 100% | 89.6% | 69.5% | – | 68.1% | 99.1 | 98.6% | – | 101% | 114% | 88.2% | 95.8% | 52.9% | 110% | 72.9%
O=c1onc(-c2ccccc2)c2ccccc12 | 118% | 121% | 101% | 97.8% | 114% | 112% | 98.5% | 83.1% | – | – | 103 | 116% | 106% | 113% | 113% | – | 103% | 98.4% | 112% | 98.9%
COc1cccc(C2C3=C(COC3=O)N(CCO)c3cc4c(cc32)OCO4)c1 (stereo not drawn) | 33% | 36.2% | 46.7% | 57.7% | 59.8% | 48.4% | 30% | -5.85% (active) | 21.3% | – | 42.3 | 35.6% | 40.6% | 30.4% | -64.9% (active) | 2.25% (active) | -16.2% (active) | 31.4% | 20.8% | –
FC(F)(F)c1ccc2c(c1)n1cnnc1c1nncn21 | 112% | 94.4% | 106% | 87.6% | 100% | 112% | 97% | 94.7% | – | 84.1% | – | 110% | 111% | 119% | 117% | – | 113% | 95.2% | 109% | 96.4%
Cc1cc(NS(=O)(=O)c2ccc(NC(=O)COc3ccc(-c4cc5ccccc5[nH]4)cc3)cc2)no1 | 27.3% | 54.4% | 39.2% | 26.4% | 52.6% | 21.7% | 57.5% | 42.9% | – | -5.32% (active) | 32.3 | 52.3% | – | 35.3% | -0.541% (active) | 16.6% | 9.15% (active) | 24.9% | 13.7% | –
CCCCCCCC/C=C\CCCCCCCCOc1cccc(CC(=O)NCC[N+]2(C)CCCC2)c1 | 107% | 89.4% | 53% | 94.1% | 84.7% | 99% | 78.1% | – | 51.6% | 43.1% | 85.5 | 53.8% | 77.1% | -15.7% (active) | 96.2% | 77.5% | 108% | 77.3% | – | 80.3%
O=C(CCc1nnc2sc(-c3ccccc3)nn12)c1nc2ccccc2[nH]1 | 104% | 99.5% | 86.6% | 77.5% | 108% | 101% | 103% | 80.4% | – | 69.6% | 97.2 | 116% | 98.7% | 96.8% | 116% | 102% | 92.5% | 83% | 107% | 78.4%
COc1cc(CNCCN2C(=O)c3ccc4c5c(ccc(c35)C2=O)C(=O)N(CCNCc2cc(OC)c(OC)c(OC)c2)C4=O)cc(OC)c1OC | -82.3% (active) | -42% (active) | -87.7% (active) | -70.2% (active) | -87.1% (active) | -92.2% (active) | -70% (active) | -92.7% (active) | -20.7% (active) | – | – | -78.7% (active) | -70.9% (active) | -53.5% (active) | -99.1% (active) | -60.7% (active) | -20.2% (active) | -25.5% (active) | -96.9% (active) | -4.82% (active)
CC1CCCCN1S(=O)(=O)c1ccc(CN=C=S)cc1 (stereo not drawn) | 94.5% | 99.2% | 66.1% | 54% | 64.4% | 4.78% (active) | 51.2% | 79% | 39.2% | – | 78.7 | 93% | 100% | 60.9% | -55.6% (active) | 59.4% | 102% | – | – | –
CC(C)NCC(O)COc1ccc(CCOCC2CC2)cc1 (stereo not drawn) | 109% | 98.4% | 96.9% | 76.9% | 111% | 109% | 99.3% | 90.7% | 93.8% | 78.3% | 93 | 107% | 82.5% | 113% | 112% | 109% | – | 99.1% | 113% | –
COC(=O)C1C2CC3c4[nH]c5cc(OC)ccc5c4CCN3CC2CC(OC2CCCCO2)C1OC (stereo not drawn) | 106% | 101% | 108% | 92.8% | 104% | 99.6% | 83.2% | 82.8% | 89.2% | 88.5% | 96.2 | 105% | 93.6% | 114% | 107% | 96.2% | 95.4% | 87.5% | 101% | –
COc1ccc(NS(=O)(=O)c2ccc(-c3cnc(C4CC4)o3)cc2)cc1 | 46.6% | 69.9% | 81.5% | 69.8% | 79.8% | 80.6% | 48.3% | – | 76.2% | 40.8% | 81.5 | 78.6% | 60.8% | 62.8% | 27.4% | 42.4% | 30.3% | 74.9% | – | 48.6%

Reference: PubChem BioAssay (NCI)
